This is a sample that favours compounds with a hit; in the whole collection about 3.6% have one here.
Rango complex inh: prevents formation of the Rango-importin beta complex; Rango CFP/YFP FRET sensor + importin beta, 45 min; Potency, µM (series often up to 92.2 µM), for inactives: at the highest dose inhibition of complex formation; hit rate 0.031% among 340,000; AID 540263; calls by dose curve;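 also: potency is read from the fitted curve at half-maximal effect; 0% = DMSO wells and 100% = buffer wells lacking importin beta; nearly all actives have a fitted effect of over 15% in size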
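FRET biosensor Rango (snurportin 1 IBB between N-terminal EYFP and C-terminal Cerulean), 50 nM in PBS/1 mM DTT/0.02% Tween-20/0.1% BSA, preincubated 5 min RT with compound; 0.125 microM importin beta added, 45 min RT, CFP/YFP FRET ratio read.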
Rango release inh: inhibition of RanGTP-driven Rango-importin beta dissociation; hit rate 0.071% among 340,000; O95149+P62826; Biochemical FRET Rango-importin beta, RanGTP-induced dissociation; Potency, µM (top dose mostly 46.1 µM), for inactives: at the highest dose activity change, negative = inhibition; calls by dose curve; also: potency is read from the fitted curve at half-maximal effect; % of control where 0% means no effect; nearly all actives have a fitted effect of over 45% in size
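Recombinant Rango FRET biosensor (EYFP–snurportin 1 IBB–cerulean CFP10) at 0.1 uM premixed with 0.25 uM importin beta in PBS, 1 mM DTT, 0.02% Tween-20, 0.1% BSA. Compound added 5 min; RanGTP-RCC1 (0.6 uM Ran, 2 mM GTP, 0.2 uM RCC1) then triggers release, read at 45 min.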
VDR inhibitor: inhibitors of human vitamin D receptor | P11473 | VDR-SRC2-3 peptide fluorescence polarization, 2 h | AID 504847 | hit rate 0.93% among 400,000 | Potency, µM, inactives show max response, negative = inhibition, usual class: inhibitors; also: potency is read from the fitted curve at half-maximal effect; % is scaled to controls: 0 for no effect and ±100 for the full control effect
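Measured by FP: displacement of SRC2-3 coactivator peptide from VDR by library compounds, following a two-hour ambient incubation.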
KAT2A inh: GCN5L2 (KAT2A) acetyltransferase inhibition; Q92830; GCN5L2 HAT assay, ThioGlo1 CoA-SH fluorescence; Potency, µM (titrated, usually from 58.9 µM), inactives show top-dose activity change, negative = inhibition, actives largely listed as inhibitors; hit rate 0.21% among 390,000; AID 504327; also: potency is read from the fitted curve at half-maximal effect; % is scaled to controls: 0 for no effect and ±100 for the full control effect
Target sequence (Q92830 whole entry, looked up): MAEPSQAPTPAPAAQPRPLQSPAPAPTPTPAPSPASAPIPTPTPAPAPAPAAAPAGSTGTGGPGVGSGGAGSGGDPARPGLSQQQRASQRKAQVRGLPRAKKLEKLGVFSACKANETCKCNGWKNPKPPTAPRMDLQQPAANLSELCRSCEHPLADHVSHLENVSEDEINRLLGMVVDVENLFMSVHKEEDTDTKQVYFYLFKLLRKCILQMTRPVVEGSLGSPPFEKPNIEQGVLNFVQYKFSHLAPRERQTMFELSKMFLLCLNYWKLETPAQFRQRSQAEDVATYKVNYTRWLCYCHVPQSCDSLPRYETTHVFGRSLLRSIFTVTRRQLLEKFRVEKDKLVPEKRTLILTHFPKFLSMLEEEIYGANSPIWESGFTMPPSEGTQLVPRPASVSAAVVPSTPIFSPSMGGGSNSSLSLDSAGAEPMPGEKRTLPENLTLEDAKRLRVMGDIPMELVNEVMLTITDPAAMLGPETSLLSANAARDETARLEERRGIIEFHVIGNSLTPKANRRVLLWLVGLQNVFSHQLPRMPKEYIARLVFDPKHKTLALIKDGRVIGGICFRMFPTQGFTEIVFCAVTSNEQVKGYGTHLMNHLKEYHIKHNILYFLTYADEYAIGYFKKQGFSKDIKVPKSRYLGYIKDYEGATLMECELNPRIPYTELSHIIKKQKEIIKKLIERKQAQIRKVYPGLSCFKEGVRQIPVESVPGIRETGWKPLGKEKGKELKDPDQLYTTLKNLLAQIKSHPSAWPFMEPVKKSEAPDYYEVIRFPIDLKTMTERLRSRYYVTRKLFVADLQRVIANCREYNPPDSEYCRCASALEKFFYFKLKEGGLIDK
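Free CoA generated was detected with ThioGlo1 (50uM) fluorescence at Ex340nm/Em540nm, read immediately and after 20 min at room temperature. Enzyme, 20 nM in HEPES pH 7.5 buffer, saw compounds 15 min before adding 75uM H3(1-25) peptide and 70uM acetyl-CoA.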
PLK1 PBD block: inhibitors of human PLK1 polo-box domain binding; P53350; Plk1 PBD binding of FITC phosphopeptide, fluorescence polarization; Potency, µM, for inactives: max response, negative = inhibition, actives largely listed as inhibitors; hit rate 2.8% among 360,000; also: potency is read from the fitted curve at half-maximal effect; series mostly up to about 57 µM; % is scaled to controls: 0 for no effect and ±100 for the full control effect; nearly all actives have a fitted effect of over 65% in size
PI5P4Ka inh: inhibitors of human PI5P4K alpha; P48426; PI5P4Kalpha enzyme, ADP-Glo luminescence, 60 min; active compounds read low; max response, %; hit rate 1.2% among 330,000; AID 652105; active = max response of -50% or lower; inconclusive = between -30% and -50%; inactive = -30% or higher; also: value at the top dose of about 77 µM; % is scaled to controls: 0 for no effect and ±100 for the full control effect
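Compounds were pin-transferred onto PI5P4Kalpha and substrate in HEPES pH 7.4 buffer with EGTA, CHAPS and 5% DMSO. ATP (5 microM final) started the reaction, which ran 60 minutes at room temperature before ADP-Glo detection.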
An asterisk follows results filed as active; ? = inconclusive; . = no result given; ! = a repeat was not active; [ ] = another dose, or the depositor's remark. Unless noted, calls follow the shape of the dose curve; as a rule, active = well fitted curve in the direction sought with a large enough effect; inconclusive = small, poorly fitted or top-dose-only effect, or another doubt; inactive = no such curve, though single readings can be large; an effect the other way counts as inactive or inconclusive.

SMILES | Rango complex inh | Rango release inh | VDR inhibitor | KAT2A inh | PLK1 PBD block | PI5P4Ka inh
CC(=O)c1sc2nc(CSc3nnnn3-c3ccccc3)[nH]c(=O)c2c1C | ? | -18% | -2% | ? | ? | -83*
CC1(C)CC(=O)C(C(C2=C(O)CC(C)(C)CC2=O)c2cccc(O)c2)C(=O)C1 (stereo unspecified) | 0% | 5% | -20% | 15% | ? | .
CCOC(=O)c1ccc(NC(=O)CSc2nccn2Cc2ccc(OC)cc2)cc1 | . | . | 13% | -3% | . | .
O=C(CSc1n[nH]c(-c2ccncc2)n1)c1ccccc1 | 1% | -4% | -5% | 2% | -8% | .
COc1ccc(-c2cc(C(=O)Nc3c(C)nn(Cc4ccc(F)cc4)c3C)no2)cc1OC | . | . | -5% | 2% | . | .
O=C(NCCSc1ccc(Br)cc1)c1ccccc1 | 2% | -8% | ? | -3% | 27µM* | 7
COc1cc(SSc2cc(OC)cc([N+](=O)[O-])c2N)c(N)c([N+](=O)[O-])c1 | 0% | 4% | 7.9µM* | 16µM* | 0.67µM* | -93*
COC1=C(c2ccccc2)C(=O)c2ccccc2C1=O | 1% | 3% | -20% | -2% | ? | 3
Cc1cccc(NC(=O)C2CCCN(c3nnc(-n4c(C)ccc4C)s3)C2)c1C (stereo unspecified) | . | . | -2% | -9% | . | .
CCOc1ccc(/C=C(\C#N)C(=O)c2c(C)[nH]c3ccccc23)cc1OC | -3% | -1% | -25% | -13% | -8% | -3
CCOC(=O)c1sc(N)c(C(N)=O)c1C | 3% | -6% | -6% | -5% | 24µM* | 2
CC1CCCCN1C(=O)CSc1n[nH]c(-c2ccccc2Cl)n1 (stereo unspecified) | . | . | 8% | 1% | . | .
COc1cc(C(=S)N2CCN(c3ccccc3Cl)CC2)cc(O)c1O | 2% | ? | ? | -23% | 17µM* | -58*
COc1ccc(-c2cc(C(=O)N/N=C/c3ccc(OC)c(COCC(F)(F)C(F)F)c3)c3ccccc3n2)c(OC)c1 | 0% | -17% | -17% | 0% | 3µM* | -30
O=C(CSc1n[nH]c(=O)[nH]c1=O)N/N=C/C=C\c1ccccc1 | 0% | 2% | 2% | -12% | 24µM* | -21
N#CCCCS(=O)(=O)c1nnnn1-c1ccc(F)cc1Br | . | . | 45µM* | . | . | .
COc1ccc(NC2=CC(c3ccc(F)cc3)N(c3ccc(OC)cc3)C2=O)cc1 (stereo unspecified) | -4% | 1% | -11% | -4% | -3% | 0
O=C(NCc1ccc2c(c1)OCO2)c1ccc(Br)cc1 | -1% | 5% | -14% | -10% | -14% | 1
COc1cc(/C=C2/C(=O)N(c3ccc(C)c(C)c3)N=C2C)cc([N+](=O)[O-])c1O | -2% | -4% | -10% | -4% | -23% | -11
CCOC(=O)c1c(C)oc2c1c(CN1CCN(C(=O)OCC)CC1)c(O)c1ccccc12 | 3% | 0% | 50µM* | -9% | ? | -56*
CCCCC[C@@H](/C=C/C1C(=O)C=C[C@H]1C/C=C\CCCC(=O)OC)OC(C)=O (stereo partly specified) | -4% | 11% | 10µM* | . | -22% | -9
N#CCCN(C(=S)NC(=O)c1ccco1)c1ccccc1F | 1% | 4% | -10% | -12% | 30µM* | 3
O=S(=O)(CCSc1ccccn1)c1nc2ccccc2s1 | 0% | -4% | ? | -4% | 6.7µM* | .
CC(C)COc1ccc(C(=O)Nc2nnc(S(=O)(=O)N(C)Cc3ccco3)s2)cc1 | . | . | 14% | -11% | . | .
COc1ccc(OCCC(=O)OCC(=O)NCc2ccco2)cc1 | -4% | -17% | -28% | -9% | 24µM* | ?
SMILES | Rango complex inh | Rango release inh | VDR inhibitor | KAT2A inh | PLK1 PBD block | PI5P4Ka inh
COc1ccc(NC(=O)c2c(NC(=O)CCC(=O)O)sc(-c3ccccc3)c2C)cc1 | 3% | 18% | ? | -19% | 24µM* | -10
CN(C)c1ccc(S(=O)(=O)NCC(=O)NCc2ccccc2)cc1[N+](=O)[O-] | 1% | 0% | ? | -6% | 12µM* | -3
Cc1ccccc1NC(=O)CN1C(=O)S/C(=C\c2cccn2-c2cccc(C(=O)O)c2)C1=O | 0% | -11% | 14% | -4% | ? | -4
CCOc1cc(/C=C2/C(=N)N3C(=NC2=O)SN=C3S(=O)(=O)CC)ccc1OC(=O)c1ccco1 | ? | ? | 89µM* | ? | 27µM* | ?
FC(F)c1nc2ccccc2[nH]1 | 3% | 3% | 15% | -6% | -12% | -4
Cc1cccc(N(C)S(=O)(=O)c2nnc(NC(=O)C(C)(C)C)s2)c1 | . | . | 14% | -2% | . | .
N#C/C(=C/c1ccc(-c2ccc([N+](=O)[O-])cc2)o1)C(=O)Nc1nc(-c2cccs2)cs1 | 0% | 0% | 24% | . | ? | -66*
O=C(CSc1nc2c([nH]c3ccccc32)c(=O)n1-c1cccc(Cl)c1)c1ccccc1 | . | . | 3% | 9% | . | .
N#CC(C#N)=C1C=CC=CN1/C(=C\c1ccccc1)C(=O)c1cccs1 | ? | ? | ? | -7% | 2.1µM* | -13
C=CC(C1=CC(=O)C(OC)=CC1=O)c1ccc(OC)cc1 (stereo unspecified) | . | . | 11µM* | -12% | . | .
COc1ccc(-c2nc(SCC(=O)c3ccc(OC)c(Br)c3)n[nH]2)cc1 | . | . | 22% | -7% | . | .
Cc1cc(NC(=O)CSc2ccc(Cl)cc2)no1 | 4% | 5% | ? | -7% | 5.3µM* | .
N=C1S/C(=C\c2ccc(-c3cccc(Cl)c3)o2)C(=O)N1c1nccs1 | ? | -6% | -4% | 36% | ? | -63*
CCc1ccc(-c2c(C)sc(NC(C)=O)c2C(N)=O)cc1 | 1% | 6% | -13% | ? | 27µM* | -11
COc1ccc(-c2nc3ccccc3n3c(-c4ccc(OC)cc4)c4c(=O)n(C)c(=O)n(C)c4c23)cc1 | . | . | -21% | -2% | . | .
CCOC(=O)c1c(N)sc(C(=O)Nc2ccccc2)c1C | 0% | 3% | ? | 3% | 21µM* | -4
O=c1c(F)cn(C2CCCO2)c(=O)n1Cc1ccc(Cl)cc1 (stereo unspecified) | 3% | 13% | -4% | -3% | 27µM* | -15
CSc1nc2c(c(=O)[nH]c(=O)n2C)n1Cc1ccc(Cl)cc1 | 1% | -8% | 89µM* | -20% | 6µM* | ?
O=C(NCCc1ccccc1)c1ccc2c(c1)N(Cc1ccc(Cl)cc1)C(=O)c1ccccc1S2(=O)=O | . | . | ? | -3% | . | .
CSc1ncc2c(n1)-c1ccccc1N(Cc1ccccc1)S2(=O)=O | . | . | -7% | 9% | . | .
O=C(O)Cc1c[nH]c2ccc(O)cc12 | -3% | 0% | 50µM*! | -12% | 5% | 3
CCn1c(Nc2ccccc2Cl)nc2ccccc21 | -1% | 30% | -1% | -4% | 27µM* | -18
CCOc1ccc(S(=O)(=O)NCCc2sc3nc(-c4ccc(F)cc4)nn3c2C)cc1 | . | . | 4% | -2% | . | .
CC(OC(=O)CSc1ccc([N+](=O)[O-])cc1)C(=O)NCc1ccccc1 (stereo unspecified) | -3% | -3% | 79µM* | -9% | 4.7µM* | ?
O=C(CCCCC(=O)Sc1ccccc1)Sc1ccccc1 | 5% | 3% | 79µM* | . | ? | 2
CN(C(=O)CC(=O)Nc1ccc2nc3n(c(=O)c2c1)CCCCC3)c1ccccc1F | . | . | -8% | -5% | . | .
